PubChem BioAssay AID651658 (Broad Institute, 2012)
The whole screen tested about 340,000 compounds, of which about 5,100 (1.5%) were called active. The full list was thinned out, with actives kept by preference. A number with no mark means an inactive call.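 How the source made its calls: active means mean Tm shift, scaled 0 neutral to 100 positive control, at about 1.3% or above, every replicate too (limit read from the data); inconclusive means no clear call, values can overlap the other calls; inactive means the rest.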

target: Fibroblast growth factor 22 (Homo sapiens) (UniProt Q9HCT0); assay: binders of human FGF22 protein, primary screen, FGF22 synaptogenesis inhibitor project, biophysical, thermal shift, single point (AID 651658); conditions: recombinant FGF22 thermal shift, SYPRO orange fluorescence; at 9.99 µM; active compounds read high; percent of sucrose octasulfate shift, DMSO zero
Sequence (Q9HCT0 whole entry, looked up): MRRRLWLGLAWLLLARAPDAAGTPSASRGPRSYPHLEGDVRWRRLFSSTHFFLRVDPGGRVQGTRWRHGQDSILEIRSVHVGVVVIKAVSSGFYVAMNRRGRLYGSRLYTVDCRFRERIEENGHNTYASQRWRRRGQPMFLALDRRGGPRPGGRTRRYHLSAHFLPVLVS

SMILES | activity (Tm shift, normalised)
COc1cc(C)ccc1OCC(=O)OCC(=O)c1ccc[nH]1 | 43.3% (active)
O=C(OCC(=O)N1CCN(C(=O)c2ccco2)CC1)c1cccc(O)c1 | 0.05%
COc1ccc(S(=O)(=O)Nc2ccc3c(c2)C(=O)N([C@H](C)CO)C[C@H](C)[C@@H](CN(C)Cc2ccccc2)OCCCC[C@@H](C)O3)cc1 | -0.202%
Cc1cc(C)cc(NC(=O)CSc2ccccc2)c1 | 43.4% (active)
CCCC(=O)N1CC2(CCN(C(=O)C3CC3)CC2)c2c(n(C)c3cc(OC)ccc23)[C@H]1CO | 0.143%
Cc1ccc(S(=O)(=O)NCCC(=O)Nc2cccc(S(N)(=O)=O)c2)cc1C | -0.18%
CCCCCOc1ccc(CSC2=NCCN2)cc1[N+](=O)[O-] | 43.9% (active)
O=C(C[C@@H]1CC[C@@H]2[C@H](COC[C@H](O)CN2S(=O)(=O)c2ccc(Oc3ccccc3)cc2)O1)NCCN1CCCCC1 | 0.107%
Cc1ccc(S(=O)(=O)N2CCCCC2)cc1C(=O)N(C)CC(=O)Nc1cccc(F)c1 | -0.088%
C[C@H]1CN([C@@H](C)CO)C(=O)c2cc(NC(=O)Cc3cn(C)c4ccccc34)ccc2O[C@@H]1CN(C)Cc1ccc(Cl)c(Cl)c1 | 0.161%
Cc1nc(Cl)c(C#N)c2c1CCCC2 | -0.106%
C[C@H]1CN([C@@H](C)CO)S(=O)(=O)c2ccc(C#Cc3cccnc3)cc2O[C@H]1CN(C)C(=O)CN(C)C | -0.747%
C[C@H]1CN([C@@H](C)CO)C(=O)c2c(c3ccccc3n2C)-c2ccccc2CO[C@@H]1CN(C)Cc1ccc2c(c1)OCCN2C | -0.115%
Cc1cc(C)cc(NC(=O)CCN2C(=O)c3ccccc3C2=O)c1 | 0.073%
O=C(C1CCCCC1)N1CC2(C1)[C@H](c1ccccc1)[C@@H](CO)N2Cc1cncnc1 | -0.162%
COc1ccc(NC(=O)Nc2cccc3c2O[C@H](CN(C)S(=O)(=O)c2cn(C)cn2)[C@H](C)CN([C@@H](C)CO)C3=O)cc1 | -0.085%
COCCN(Cc1nc(-c2ccc(C(F)(F)F)cc2)no1)C(C)C | 0.251%
COc1ccc(Cc2nnc(N/N=C/c3ccccc3O)[nH]c2=O)cc1OC | 0.017%
Cc1ccc(OCC(=O)NC(C)c2ccccc2)c([N+](=O)[O-])n1 (stereo unspecified) | 43.5% (active)
O=C(NCC1CC1)[C@H]1[C@H](CO)[C@H]2Cn3c(ccc(/C=C/c4ccccc4)c3=O)[C@@H]1N2C(=O)C1CCC1 | 0.006%
C=CCc1ccccc1OCC(O)CN1CCN(CCO)CC1 (stereo unspecified) | -0.051%
COc1ccc(CNC(=O)CN2C(=O)c3ccccc3S2(=O)=O)cc1 | 0.05%
CN1c2ccc(-c3ccc(F)cc3)cc2[C@@H]2[C@@H](CCN2C(=O)c2cccnc2)[C@H]1CO | -0.025%

SMILES | activity (Tm shift, normalised)
Cc1ccc(NC(=O)C(=O)NCC2CCN(C(=O)c3cccc([N+](=O)[O-])c3)CC2)cc1 | 0.238%
COc1ccc(F)c(-c2nc(CN3CCC(c4ccccc4)CC3)c(C)o2)c1 | 0.157%
Cc1ccc(NC(=O)Cn2c(C)csc2=O)cc1 | -0.213%
O=C(NNC(=O)c1ccc(Cl)cc1Cl)c1cccs1 | 43.3% (active)
C[C@H]1CN([C@@H](C)CO)C(=O)c2cc(-c3cccc(F)c3)cnc2O[C@@H]1CN(C)Cc1cncnc1 | 0.062%
CN(CCc1ccccc1)C(=O)c1cccc(NC(=O)Cc2ccc([N+](=O)[O-])cc2)c1 | -0.076%
Cc1c(/C=N\NC(=O)c2cc3ccccc3o2)c2ccccc2n1C | 0.961%
Cc1ccc(NC(=O)C(=O)NCc2ccc(/C=N/NC(=O)c3c(C)nc4cc(C)ccn34)o2)cc1 | 2.68% (active)
O=C1c2ccccc2S(=O)(=O)c2cc(N3CCN(c4ccccn4)CC3)ccc21 | 0.041%
COc1ccc(NC(=O)CCNC(=O)Cn2cnc3sc4c(c3c2=O)CCCC4)cc1OC | 0.026%
O=C(NC1Cc2ccccc2C1)[C@@H]1[C@@H](CO)[C@@H]2Cn3c(ccc(C4=CCCC4)c3=O)[C@H]1N2CC1CC1 | 0.451%
C[C@@H]1CN([C@H](C)CO)C(=O)c2cc(C3=CCCC3)cnc2O[C@@H]1CN(C)C(=O)Nc1ccc(F)cc1 | -0.106%
C[C@H](CO)N1C[C@H](C)[C@@H](CN(C)C(=O)c2cnccn2)Oc2ncc(-c3ccccc3F)cc2C1=O | -0.163%
CO[C@H](CN(C)C(=O)c1cnccn1)[C@@H](C)CN([C@@H](C)CO)S(=O)(=O)c1ccccc1 | 0.08%
Cc1nc2sc3c(c2c(=O)n1NC(=O)CCl)CCCC3 | 0.109%
O=C(C[C@H]1C[C@@H]2c3cc(NC(=O)C4CCC4)ccc3O[C@@H]2[C@H](CO)O1)NCCN1CCCCC1 | 0.001%
CN1C(=O)c2cc(NC(=O)c3cnccn3)ccc2OC[C@H]2O[C@@H](CC(=O)NCC3CCCCC3)CC[C@@H]21 | -0.186%
COc1ccc(/C(C)=N/NC(=O)c2ccc3nc[nH]c3c2)cc1 | 0.005%
O=C1CN(C(=O)COC(=O)/C=C/c2ccc(F)cc2)c2ccccc2N1 | 0.119%
O=C(OCc1cc(Cl)ccc1OC(F)F)c1cccnc1 | 43.6% (active)
C[C@@H]1CN([C@H](C)CO)C(=O)Cc2cc(NS(=O)(=O)c3cccs3)ccc2O[C@@H]1CN(C)C(=O)Nc1ccc(F)cc1 | 0.051%
C[C@H](NC(=O)C[C@H]1CC[C@H]2[C@@H](COC[C@H](O)CN2C(=O)Nc2cccc(Cl)c2)O1)c1ccccc1 | 0.797%
CC(C)NC(=O)Nc1ccc2c(c1)C(=O)N(C)[C@H]1CC[C@H](CC(=O)NCc3ccc(F)cc3)O[C@H]1CO2 | 0.053%
